IDE exosite inh: insulin-degrading enzyme (human) exo-site inhibition | 17,000 compounds, 6.3% hits | purified IDE, FL-6b probe fluorescence polarization; stronger effect = lower value | P14735 | z-score at 20 µM | AID 1259349;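 active = z-score of -3 or lower, meaning strong loss of probe binding signal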;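 note: His-tagged human IDE residues 42-1019 made in E. coli with 30 nM FL-6b probe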
Target sequence (P14735 42-1019 limits assumed): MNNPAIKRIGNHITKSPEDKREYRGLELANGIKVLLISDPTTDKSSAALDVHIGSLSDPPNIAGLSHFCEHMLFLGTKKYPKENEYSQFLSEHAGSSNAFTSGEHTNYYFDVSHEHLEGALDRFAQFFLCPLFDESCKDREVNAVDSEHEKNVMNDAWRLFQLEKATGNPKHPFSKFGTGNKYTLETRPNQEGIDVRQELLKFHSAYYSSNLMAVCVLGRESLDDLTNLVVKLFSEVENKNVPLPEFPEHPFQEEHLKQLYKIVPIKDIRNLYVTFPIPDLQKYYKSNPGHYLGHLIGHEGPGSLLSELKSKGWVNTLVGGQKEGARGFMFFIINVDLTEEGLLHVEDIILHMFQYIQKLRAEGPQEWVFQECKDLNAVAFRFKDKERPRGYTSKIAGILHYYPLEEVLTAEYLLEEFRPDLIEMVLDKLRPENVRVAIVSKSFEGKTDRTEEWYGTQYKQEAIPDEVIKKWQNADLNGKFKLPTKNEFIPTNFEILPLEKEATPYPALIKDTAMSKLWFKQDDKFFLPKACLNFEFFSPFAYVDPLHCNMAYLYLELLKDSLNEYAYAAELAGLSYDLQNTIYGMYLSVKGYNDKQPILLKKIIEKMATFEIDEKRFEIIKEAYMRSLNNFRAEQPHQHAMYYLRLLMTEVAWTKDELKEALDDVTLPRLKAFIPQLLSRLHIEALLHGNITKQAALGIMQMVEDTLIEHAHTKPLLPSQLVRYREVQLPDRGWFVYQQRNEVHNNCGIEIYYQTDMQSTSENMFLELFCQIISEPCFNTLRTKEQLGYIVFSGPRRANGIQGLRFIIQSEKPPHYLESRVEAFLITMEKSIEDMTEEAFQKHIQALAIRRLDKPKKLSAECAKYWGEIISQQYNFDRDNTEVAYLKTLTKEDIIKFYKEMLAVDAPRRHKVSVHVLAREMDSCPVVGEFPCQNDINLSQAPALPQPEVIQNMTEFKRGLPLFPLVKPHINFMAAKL
Active calls of the source: *; ! = a repeat was not active. Shown is part of a subset that was picked to be rich in hits.

What do the screens show for `COc1cccc(-c2ccc([C@H]3[C@H](CO)N4C(=O)CN(C(=O)NC(C)C)C[C@@H]34)cc2)c1`?
IDE exosite inh: -6.95*

Results for CCCC#Cc1ccc([C@@H]2[C@H]3CN(C(=O)CN4CCOCC4)CC(=O)N3[C@H]2CO)cc1 ?
IDE exosite inh: 4.21

How did Cc1ccccc1-c1ccc([C@H]2[C@@H](CO)N3C(=O)CN(C(=O)c4cccnc4)C[C@H]23)cc1 do in these assays?
IDE exosite inh: -17.2*

What do the screens show for `CO[C@@H]1CN(C)C(=O)c2cc(NC(=O)C3CCCCC3)ccc2OC[C@H](C)N(C(=O)c2ccccc2)C[C@H]1C`?
IDE exosite inh: 1.18

What do the screens show for `COCC(=O)N1CC(=O)N2[C@@H](CO)[C@@H](c3ccc(C#CC4CCCC4)cc3)[C@@H]2C1`?
IDE exosite inh: 2.67

What do the screens show for `C[C@@H]1CN([C@@H](C)CO)C(=O)Cc2cc(N(C)C)ccc2O[C@@H]1CN(C)Cc1ccc(-c2ccccc2)cc1`?
IDE exosite inh: -1.54

What do the screens show for `CC(C)CC#Cc1ccc([C@H]2[C@H](CO)N3C(=O)CN(C(=O)Cc4ccccc4)C[C@@H]23)cc1`?
IDE exosite inh: 1.86

How did CC(C)[C@@H]1C/C=C\CCNC(=O)[C@H](C)CC(=O)N1 do in these assays?
IDE exosite inh: 1.97

Results for CN(C)CC#Cc1ccc([C@@H]2[C@H](CO)N3CCCCN(C(=O)C4CCC4)C[C@@H]23)cc1 ?
IDE exosite inh: 2.63

Results for CC(C)(O)C#Cc1ccc([C@H]2[C@H]3CN(C(=O)c4cccnc4)CCCCN3[C@H]2CO)cc1 ?
IDE exosite inh: 0.85

Results for CN1CCCCN2[C@H](C1)[C@@H](c1ccc(C#Cc3ccccc3F)cc1)[C@@H]2CO ?
IDE exosite inh: -3.44*

Results for Cn1cnc(S(=O)(=O)N2CCCCN3[C@@H](CO)[C@H](c4ccc(C#CC5CCCC5)cc4)[C@@H]3C2)c1 ?
IDE exosite inh: 3.29

How did O=C(C1CCCC1)N1CC(=O)N2[C@@H](CO)[C@@H](c3ccc(C#CC4CCCC4)cc3)[C@@H]2C1 do in these assays?
IDE exosite inh: 3.07

Results for N#C[C@@H]1[C@H](c2ccc(C#Cc3ccccc3F)cc2)[C@H](CO)N1C(=O)C1CCC1 ?
IDE exosite inh: 3.58

How did N#C[C@H]1[C@H](c2ccc(-c3ccccc3F)cc2)[C@H](CO)N1C(=O)C1CCC1 do in these assays?
IDE exosite inh: -3.1*

Results for CO[C@@H](CN(C)Cc1cc(F)ccc1F)[C@H](C)CN(C(=O)Nc1ccc(C(F)(F)F)cc1)[C@@H](C)CO ?
IDE exosite inh: -0.275

How did O=C(c1cccc(F)c1)N1CC(=O)N2[C@H](CO)[C@@H](c3ccc(C#Cc4ccc(F)cc4)cc3)[C@H]2C1 do in these assays?
IDE exosite inh: 2.08

How did CC(C)NC(=O)N1CCCCN2[C@H](CO)[C@@H](c3ccc(C#C[C@@H](C)O)cc3)[C@H]2C1 do in these assays?
IDE exosite inh: 0.0654

What do the screens show for `COc1ccc(C#Cc2ccc([C@@H]3[C@H](CO)N4CCCCN(Cc5ccncc5)C[C@@H]34)cc2)cc1`?
IDE exosite inh: 1.17

How did Cc1cccc(-c2ccc([C@@H]3[C@H]4CN(S(=O)(=O)c5cccs5)CCCCN4[C@H]3CO)cc2)c1 do in these assays?
IDE exosite inh: 0.548

How did Cc1cccc(S(=O)(=O)N2[C@@H]3CNC[C@H]2C3c2ccc(-c3cccnc3)cc2)c1 (stereo partly drawn) do in these assays?
IDE exosite inh: -0.501

How did CO[C@H]1CC[C@@H]2CCOc3ccc(C#N)cc3C(=O)N(C)C[C@H](c3ccccc3)CC(=O)N(C)C[C@@H]1O2 do in these assays?
IDE exosite inh: -0.21

What do the screens show for `Cc1ccccc1-c1ccc(C2[C@H]3CNC[C@@H]2N3S(=O)(=O)c2ccccc2C)cc1` (stereo partly drawn)?
IDE exosite inh: -0.509

How did COc1cccc(-c2ccc([C@H]3[C@H](CO)N4C(=O)CN(C(=O)c5ccncc5)C[C@@H]34)cc2)c1 do in these assays?
IDE exosite inh: -4.63*

How did COc1ccccc1-c1ccc(C2[C@H]3CNC[C@@H]2N3S(=O)(=O)c2ccccc2C)cc1 (stereo partly drawn) do in these assays?
IDE exosite inh: 4.72

Results for CCS(=O)(=O)Nc1ccc2c(c1)C(=O)N(C)[C@H]1CC[C@H](CC(=O)NCc3ccccc3F)O[C@@H]1CO2 ?
IDE exosite inh: 1.72

Results for CS(=O)(=O)N1CCCCN2[C@H](CO)[C@@H](c3ccc(Br)cc3)[C@@H]2C1 ?
IDE exosite inh: 2.2

What do the screens show for `COCC#Cc1ccc([C@H]2[C@H](CO)N3CCCCN(S(=O)(=O)c4ccccc4F)C[C@@H]23)cc1`?
IDE exosite inh: 1.1

What do the screens show for `CN1CCCCN2[C@H](C1)[C@H](c1ccc(C#Cc3ccccc3F)cc1)[C@@H]2CO`?
IDE exosite inh: -3.92*

What do the screens show for `CO[C@H](CN(C)C(=O)C1CCOCC1)[C@@H](C)CN(C(=O)Nc1ccc(C(F)(F)F)cc1)[C@@H](C)CO`?
IDE exosite inh: -1.17

What do the screens show for `C/C=C/c1ccc([C@H]2[C@@H](CO)N[C@@H]2CN(Cc2cccnc2)C(=O)C2CC2)cc1`?
IDE exosite inh: -1.85

How did COc1ccc(NC(=O)N2CCCCN3[C@H](C2)[C@H](c2ccc(-c4ccccc4C)cc2)[C@@H]3CO)cc1 do in these assays?
IDE exosite inh: 4.18

How did COc1cccc(-c2ccc([C@@H]3[C@@H](CO)N4CCCCN(S(=O)(=O)c5cn(C)cn5)C[C@H]34)cc2)c1 do in these assays?
IDE exosite inh: 1.39

Results for O=C(N[C@H]1CC[C@@H](CCNS(=O)(=O)c2ccc(F)cc2)O[C@@H]1CO)C1CCC1 ?
IDE exosite inh: 2.33

How did N#C[C@@H]1[C@H](c2ccc(-c3ccccc3)cc2)[C@H](CO)N1C(=O)Cc1ccccc1 do in these assays?
IDE exosite inh: 2

What do the screens show for `CCC(=O)N1[C@H](CO)[C@H](c2ccc(-c3cccc(F)c3)cc2)[C@H]1CNC(C)=O`?
IDE exosite inh: 0.974

How did CCC(=O)Nc1ccc2c(c1)C(=O)N(C)C[C@H](OC)[C@@H](C)CN(C(=O)Cc1cccnc1)[C@@H](C)CO2 do in these assays?
IDE exosite inh: 2.68

How did Cc1cccc(-c2ccc([C@H]3[C@@H](CO)N4CCCCN(C(=O)c5cccnc5)C[C@@H]34)cc2)c1 do in these assays?
IDE exosite inh: -0.846

Results for C[C@H](NC(=O)C[C@@H]1CC[C@@H]2[C@H](COc3ccc(NC(=O)C4CCOCC4)cc3C(=O)N2C)O1)c1ccccc1 ?
IDE exosite inh: -1.81

What do the screens show for `C[C@@H](O)C#Cc1ccc([C@H]2[C@@H](CO)N3CCCCN(CC4CCOCC4)C[C@H]23)cc1`?
IDE exosite inh: 3.53

What do the screens show for `CN1C(=O)c2cc(NC(=O)Nc3ccccc3Cl)ccc2OC[C@@H]2O[C@@H](CC(=O)NCCCN3CCOCC3)CC[C@@H]21`?
IDE exosite inh: -5.06*

Results for COc1ccccc1C#Cc1ccc([C@@H]2[C@H](CO)N3CCCCN(C(=O)C4CCC4)C[C@@H]23)cc1 ?
IDE exosite inh: -10.5*

How did N#C[C@H]1[C@H](c2ccc(C#Cc3ccc(F)cc3)cc2)[C@H](CO)N1C(=O)C1CCCC1 do in these assays?
IDE exosite inh: 3.98

How did COc1cccc(NC(=O)Nc2ccc3c(c2)C(=O)N(C)C[C@H](OC)[C@H](C)CN[C@H](C)CO3)c1 do in these assays?
IDE exosite inh: 1.65

Assay outcomes from PubChem.
